Only a selection was taken, and hits are over-represented in it overall.
CapD inh: blocks the Bacillus anthracis CapD enzyme; purified CapD enzyme, fluorescence intensity read-out; hits give low values; z-score (concentration not given with the values); hit rate 0.23% among 140,000; in the data active means z-score mostly below about -2.9, no sharp cut-off; inactive means mostly above about -1.9
* hit, by the source's call.

SMILES	CapD inh
CC(=O)Oc1ccc(C2Nc3c(C(=O)O)ccc([N+](=O)[O-])c3C3C=CCC32)cc1 (stereo unspecified)	-2.7*
Cc1ccc(/C(O)=C2\C(=O)C(=O)N(c3nnc(C)s3)C2c2ccccc2)cc1 (stereo unspecified)	-0.29
CCN1C(=O)/C(=C\c2cc(C)n(CC(F)(F)F)c2C)SC1=S	-0.1
COc1cc2[nH]c(=S)n(N(C(C)=O)C(C)=O)c(=O)c2cc1OC	-13*
Cc1ccc(SCC(=O)Nc2nnc(CCS(=O)(=O)c3ccc(Br)cc3)s2)cc1	-0.96
O=[N+]([O-])c1cccc(S(=O)(=O)N(Cc2ccco2)CC2CCCO2)c1 (stereo unspecified)	-0.35
COc1ccc(CN2CCCCCC2)cc1	0.38
CSCCC(C(=O)O)N1C(=O)/C(=C/c2ccc(O)cc2)SC1=S (stereo unspecified)	-4*
Cc1ccc(Cl)cc1-n1c(=O)cc(N2CC(C)OC(C)C2)[nH]c1=O (stereo unspecified)	-0.78
CCC(C(=O)OC)n1cnc2c(nnn2Cc2ccccc2F)c1=O (stereo unspecified)	1.6
O=C1C(C2(O)C(=O)Nc3ccccc32)CCCC1C1(O)C(=O)Nc2ccccc21 (stereo unspecified)	-0.03
O=C(NCc1ccco1)c1oc(=O)c2ccccc2c1-c1ccccc1	-0.44
COc1cc(-c2nc3ccccc3c(=O)n2NCc2cc(Br)ccc2O)cc(OC)c1OC	-0.08
Cc1ccc(CCOC(=O)N2CCC(C(N)=O)CC2)cc1	-1.4
CN(CC(=O)NC1CCCCCC1)S(=O)(=O)c1ccc2c(c1)c(=O)n(C)c(=O)n2C	0.26
CCC1CCCCN1C(=O)CSc1ccc(Cl)cc1 (stereo unspecified)	-0.29
CCN(CC)c1ccc(CNc2ccc3c(c2)ncn3C(C)(C)C)cc1	-4.6*
O=c1oc(-c2ccco2)nc2sc3c(c12)CCC3	-0.15
Cc1n[nH]c(C)c1C(C)C(=O)Nc1ccc(CN2CCOCC2)cc1 (stereo unspecified)	0.09
CCOC(=O)c1sc2ncnc(N3CCc4ccccc4C3)c2c1C	0.51
Cc1ccc(N2C(=O)NC(=O)/C(=C\c3cc(C)n(-c4cc(C(=O)O)cc(C(=O)O)c4)c3C)C2=O)cc1	-1.1
O=C1NC(=S)N(c2ccccc2)C(=O)/C1=C\c1ccoc1	-5.7*
CC(C)C(=O)NC(C)C(c1cccs1)N1CCOCC1 (stereo unspecified)	-0.39
COc1ccc(N(C(=O)c2ccncc2)S(=O)(=O)c2ccc(OC)c(OC)c2)cc1	-5.6*
O=C(O)CCC(=O)N1CCc2cc(S(=O)(=O)NCc3ccccc3)ccc21	-1.6
SMILES	CapD inh
OCc1ccccc1CNc1cccc2ccccc12	42
CC1=C(C(=O)Nc2nc3ccc(Br)cc3s2)C(c2ccc3c(c2)OCO3)C2=C(CC(C)(C)CC2=O)N1 (stereo unspecified)	47
CC(=O)N1CCC(N(C(=O)Nc2cccc(Cl)c2)C2CC2)CC1	-1
N#C/C(=C\Nc1ccc(C(N)=O)cc1)c1nc(-c2ccccc2)cs1	-0.45
O=C(Nc1ccccc1C(=O)Nc1ccc(Cl)cc1)c1cccc(S(=O)(=O)N2CCCCCC2)c1	-0.095
CC1(C)Cc2ccccc2-c2nc(-c3ccccc3)n(CCO)c(=O)c21	7.3
COc1cc(I)c(OC)cc1I	-0.72
Cc1ccc(OCC(=O)O)c(C)c1	-0.085
CN(c1ccc(Br)cc1)S(=O)(=O)c1ccc2[nH]cc(C(=O)NC3CCCCCC3)c(=O)c2c1	1
Cc1ccc(C(=O)O)cc1-n1c(C)ccc1C	-2
O=c1c2ccccc2c(=O)n2n1CC=CC2	0.065
CCOc1ccc(C2C(N3C(=O)c4c(Cl)c(Cl)c(Cl)c(Cl)c4C3=O)C(=O)N2c2ccc(Cl)c(Cl)c2)cc1 (stereo unspecified)	-0.44
O=C(O)CN1C(=O)/C(=C\c2cc([N+](=O)[O-])ccc2O)SC1=S	-5.2*
COc1ccc(N2C(=O)CC(Sc3nc4c(cc3C#N)CCCC4)C2=O)cc1 (stereo unspecified)	0.73
CCc1cc2c(=O)c(-c3ccc4c(c3)OCO4)c(C(F)(F)F)oc2c(CN(C)C)c1O	-4*
CCCOc1ccccc1C1NC(=O)NC(C)=C1C(=O)OCc1ccc2c(c1)OCO2 (stereo unspecified)	-0.05
CN1C(=O)/C(=C\c2ccccc2)Sc2ccc(C(=O)NCc3cccs3)cc21	-6.9*
COc1ccc(/C=C2/CC(C(C)(C)C)C/C(=C\c3ccc(OC)cc3OC)C2=O)c(OC)c1 (stereo unspecified)	0.63
Fc1ccc(N=c2scc(-c3ccc(F)cc3)n2CCc2ccccc2)cc1	4.2
CC(=O)Oc1ccc(N(C(C)=O)S(=O)(=O)c2cccs2)cc1	-2.7
CCc1nnc(NC(=O)/C=C/c2ccccc2)s1	0.24
CCOc1cc2c(cc1OCC)C1C(C(=O)N3CCCC3)c3ccccc3C(=O)N1CC2 (stereo unspecified)	0.45
C=CCOc1ccccc1/C=N/NC(=O)c1cc2ccccc2s1	2.7
O=C1N=c2ccccc2=C1N=Nc1c(O)[nH]c2ccccc12	-0.04
O=C(c1cccs1)N1CCCCC1	0.45
SMILES	CapD inh
CCN(CC)C(=S)Sc1ncnc2sc3c(c12)CCCC3	0.025
Oc1c(C(c2ccccn2)N2CCCCC2)ccc2cccnc12 (stereo unspecified)	-3.8
N#CC1(C#N)[C@H](c2cccc(Br)c2)[C@@H](C(N)=O)N2c3ccccc3C=C[C@@H]21	17
O=C1CSC(=S)N1/N=C/c1cc(Br)cc(Br)c1O	12
COc1ccccc1C1OCC2C(C)C=C(C)C1C2C (stereo unspecified)	-1.6
Fc1ccccc1C1N(Cc2ccccc2)CCCN1Cc1ccccc1	25
CSc1sc(C(=O)/C=C/N(C)C)c(-c2cccs2)c1C#N	-1.3
COC(=O)C1C(=O)C2=C(CC1C)Nc1ccccc1NC2c1ccccc1C (stereo unspecified)	-4*
OCC1CCCN(Cc2ccc(F)cc2)C1 (stereo unspecified)	0.26
COc1cc2c(cc1OC)C(=NC(C)C(=O)O)NC(C)(C)C2 (stereo unspecified)	26
COC(=O)C1Sc2[nH]c(=O)sc2C(c2ccc(Cl)cc2)C1C(=O)OC (stereo unspecified)	0.1
CSc1nc(NC(=O)NS(=O)(=O)c2ccccc2C(F)(F)F)nc(-c2ccccn2)n1	-0.27
COC(=O)C1C(=O)C2=C(CC1C)Nc1ccccc1NC2c1c[nH]c2ccccc12 (stereo unspecified)	-2.5
O=S(=O)(c1cccc(F)c1)N1CCN(c2cccc3[nH]ccc23)CC1	-0.63
Cn1cncc1S(=O)(=O)/C(C#N)=N/Nc1ccc(OC(F)(F)F)cc1	-2.7
CSc1ccccc1-c1nnc(SCc2ccc(C(C)(C)C)cc2)o1	4
C/C(=N\O)c1ccc2c(c1)CCO2	0.46
C/C(=C\C(=O)c1ccc(C)o1)Nc1ccc(Nc2ccccc2)cc1	-2
O=C1NC(=S)S/C1=C\c1c(F)cccc1Cl	-4.1*
O=C(CCn1c(=O)c2ccccc2n(CC(=O)Nc2ccccc2)c1=O)NCCc1ccccc1	-5.6*
CCn1c(CCCNC(=O)c2cccc(C)c2)nc2ccccc21	-0.24
CC1(C)CC(=O)C2=C(C1)Nc1ccc3ccccc3c1C2c1ccco1 (stereo unspecified)	80
CCN1CCN(C(c2cccs2)C(C)NC(=O)Cc2cccs2)CC1 (stereo unspecified)	0.17
Cc1ccc(C)n1-c1ccc(CC(=O)O)cc1	-3.2
Fc1ccc(-c2[nH]ncc2CN2CCN(Cc3ccccc3)CC2)cc1	-0.29
SMILES	CapD inh
COc1ccc(CC(=O)NNC(=O)OCC2CCC3CC2C3(C)C)c(OC)c1 (stereo unspecified)	-0.51
CN=C(Nc1ccc(Cl)cc1)c1cccnc1	-0.42
CCNc1ccc([N+](=O)[O-])cc1	-4.5*
CC1CC(C)CN(C(=O)c2cccs2)C1 (stereo unspecified)	0.025
N#CC(C#N)=Cc1ccc(O)c(Cl)c1	-5.4*
CN(C)/C=C/C(=O)c1ccc2c(c1)CCO2	-6.1*
CC(C(=O)NN)n1nnc(-c2cc(C(F)(F)F)cc(C(F)(F)F)c2)n1 (stereo unspecified)	0.17
CC[n+]1c(/C=C/Nc2ccccc2)sc2ccccc21	-4.9*
CCN1C(=O)N/C(=C/c2cccn2-c2ccc(C(=O)O)cc2)C1=O	3.5
COc1ccc(C2C(C(=O)/C=C/c3ccccc3)=C(O)C(=O)N2CCO)cc1 (stereo unspecified)	-3.9*
